An excerpt weighted towards active compounds, which were near 2.4% of everything screened.
D2 ag-1 = HTS Assay for Allosteric Agonists of the Human D2 Dopamine Receptor: Primary Screen for Agonists. HEK293 T-REx D2 cells, calcium flux agonist mode. activation, % at 2 µM. 340,000 compounds, 0.53% hits. D(2) dopamine receptor (Homo sapiens), P14416;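 active means activation over 3 SD above normal in the single-dose calcium agonist read, cut at about 30% in these data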; further: 0% is about no effect
Target sequence (P14416 whole entry, looked up): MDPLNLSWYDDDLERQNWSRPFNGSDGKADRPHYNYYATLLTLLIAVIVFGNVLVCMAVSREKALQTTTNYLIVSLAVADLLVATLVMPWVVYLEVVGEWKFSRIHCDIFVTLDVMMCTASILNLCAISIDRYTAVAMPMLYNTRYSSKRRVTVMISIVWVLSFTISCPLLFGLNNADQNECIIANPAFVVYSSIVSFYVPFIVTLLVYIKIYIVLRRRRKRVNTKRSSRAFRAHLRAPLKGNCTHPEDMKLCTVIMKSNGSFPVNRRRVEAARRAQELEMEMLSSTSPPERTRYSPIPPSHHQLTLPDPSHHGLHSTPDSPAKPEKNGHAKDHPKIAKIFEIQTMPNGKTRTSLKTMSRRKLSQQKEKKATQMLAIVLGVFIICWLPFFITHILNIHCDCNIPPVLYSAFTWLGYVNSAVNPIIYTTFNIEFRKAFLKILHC
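In this primary screen, compounds producing a positive calcium signal within 180 s of addition to tetracycline-induced, force-coupled HEK293 Trex D2 cells are flagged; cells are dye-loaded with a no-wash calcium kit beforehand.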
D2 PAM-1 = HTS Assay for Positive Allosteric Modulators of the Human D2 Dopamine Receptor: Primary Screen for Potentiators | potentiation, % at 10 µM | HEK293 T-REx D2, calcium flux, EC20 dopamine potentiation | 340,000 compounds, 0.34% hits;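 active means potentiation over 3 SD above the plate norm, cut at about 30% in these data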; further: 0% is about no effect
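Potentiation of an EC20 dopamine calcium response is measured in a force-coupled, tetracycline-inducible Hek293 Trex D2 line. Compound-only kinetic reads over 180 s flag agonists before dopamine addition.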
D2 ag-2 = Beta-Arrestin HTS for Positive Allosteric Modulators of the Human D2 Dopamine Receptor: Agonists. D(2) dopamine receptor (Homo sapiens), P14416. DiscoveRx PathHunter D2 beta-arrestin, luminescence, 90 min; 100% = 57 uM dopamine signal. activation, % (no concentration beside the values). 360,000 compounds, 0.084% hits. AID 624465, 2012; in the data active means activation above about 40%; inconclusive means between about 15% and that limit
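Agonist mode: compounds alone added to overnight-plated D2 PathHunter cells for 90 min at 37 C, with 57 uM final dopamine (EC100) defining full response. Beta-arrestin recruitment detected by chemiluminescent reagent, read after 1 h at ambient temperature.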
D2 PAM-2 = Beta-Arrestin HTS for Positive Allosteric Modulators of the Human D2 Dopamine Receptor: Potentiators; DiscoveRx D2 beta-arrestin cells, luminescence, 90 min; 100% = 57 uM dopamine signal; potentiation, % (no concentration beside the values); 360,000 compounds, 0.23% hits; AID 624464, 2012; in the data active means potentiation above about 50%; inconclusive means mostly about 30% to 49%
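D2 cells co-treated with compound plus 50 nM dopamine (EC20) for 90 min at 37 deg C to detect potentiation. Beta-arrestin recruitment was read as enzyme-fragment luminescence after 1 h at ambient temperature. Full response was set by 57 uM dopamine.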
D2 antagonist = HTS Assay for Allosteric Antagonists of the Human D2 Dopamine Receptor: Primary Screen for Antagonists | HEK293 TREx D2 cells, calcium flux, dopamine EC80 | inhibition, % at 10 µM | 340,000 compounds, 2% hits; in the data active means inhibition above about 30%; inactive means below that, where a call was filed; further: 0% is about no effect
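HEK293 T-REx D2 cells, tet-induced, calcium dye no-wash. Cpd pintool add, 180 s kinetic, then EC80 DA, 180 s kinetic. Ca flux read.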
An asterisk follows results filed as active; ? = inconclusive; nt = not tested or not shown.

SMILES	D2 ag-1	D2 PAM-1	D2 ag-2	D2 PAM-2	D2 antagonist
O=C(NNS(=O)(=O)c1ccccc1[N+](=O)[O-])c1cccc(Br)c1	nt	nt	3	11	nt
Cc1ccc(NC(=O)C2(C)Cc3ccccc3C(=O)O2)c(C)c1 (stereo not drawn)	0	3	nt	nt	nt
O=C(N/N=C/C(Br)=C\c1ccccc1)c1ccc2nc[nH]c2c1	1	9	-3	-9	34*
CCOc1ccc(-n2c(SCC(=O)NC)nnc2-c2ccco2)cc1	0	7	2	-2	36*
CCn1ncc(/C=C2/SC(=S)NC2=O)c1C	33*	-12	-2	-13	12
CC1CN(CCOc2ccccc2-c2ccccc2)CC(C)O1 (stereo not drawn)	0	-17	-6	-25	71*
O=C1C=C(c2cccc3c2Oc2ccccc2S3)C[C@@H](c2ccc(Cl)cc2)C1	1	-6	-2	-3	-6
Cn1c(CCN2CCCCC2)nc2cc(NS(=O)(=O)c3ccccc3)ccc21	-1	-16	-4	-13	38*
CNc1nc2c3ccccc3n(C(C)=O)c2s1	0	-13	-1	-12	6
CN(CC1COCCO1)C(=O)c1cc(COc2c(F)cccc2F)on1 (stereo not drawn)	-1	-10	-4	-10	-6
CC(Oc1ccccc1)C(=O)Nc1ccc(OCc2cc(=O)n3ccsc3n2)cc1 (stereo not drawn)	-1	1	nt	nt	nt
O=c1c2cc(N3CCOCC3)ccc2[nH]c(=S)n1CCN1CCCC1	0	-6	-2	-12	6
CCC(Oc1ccccc1)C(=O)NC1C(=O)N2C1SC(C)(C)C2C(=O)O (stereo not drawn)	0	5	4	4	-1
COC(=O)c1ccc2c(c1)N(CC(=O)Nc1cccc(C(F)(F)F)c1)C(=O)c1ccccc1S2	1	-3	nt	nt	nt
CCc1c(-c2ccccc2)nc2ccccc2c1C(=O)NCCc1ccccc1	0	3	nt	nt	nt
CCN1c2ccccc2-c2nc(SCC(=O)NCc3ccc(Cl)cc3)ncc2S1(=O)=O	0	-1	nt	nt	nt
CCN(C(=O)c1ccc(Br)o1)C1CCS(=O)(=O)C1 (stereo not drawn)	-1	20	12	-7	-6
COc1cc(CNCc2ccccc2)c(Br)cc1OC1CCCC1	-1	-26	-3	-22	51*
O=C(NC1CCCC1)c1cc(-c2ccc(Cl)cc2Cl)on1	0	-10	0	-3	31*
N/C(=N\OC(=O)c1ccc(Cl)c([N+](=O)[O-])c1)c1ccccn1	5	36*	10	?	6
Cn1c(SCC(=O)NCc2ccc(F)cc2)ncc(C(=O)Nc2ccccc2)c1=O	0	9	-4	-33	32*
CCOCCCNC(=O)c1ccc2c(=O)n(CCc3ccc(OC)c(OC)c3)c(=O)[nH]c2c1	0	-17	nt	nt	nt
O=C(c1ccco1)N1CCN(c2ccc(F)cc2)CC1	1	-1	-1	-1	-5
COc1ccc(NC(=O)CSCC(=O)N(C)Cc2ccc3c(c2)OCCO3)cc1	0	-10	2	11	35*
COc1ccccc1NC(=O)N1CCCC1C(=O)Nc1nnc(C(C)C)s1 (stereo not drawn)	-1	7	-4	1	15
SMILES	D2 ag-1	D2 PAM-1	D2 ag-2	D2 PAM-2	D2 antagonist
O=C(Nc1ccccc1C(=O)N1CCCC1)c1ncoc1-c1cccc(Cl)c1	0	3	4	-1	17
Cc1[nH]c2ccc(C(=O)NCCCN(C)C3CCCCC3)cc2c1C	0	-27	-5	-40	34*
CC1(C)C=C(c2ccc(C=O)s2)CC(C)(C)N1	0	6	-1	-13	34*
Cc1ccc(C2C=C(c3ccccc3)Nc3nc(NS(=O)(=O)c4ccc(C)cc4)nn32)cc1 (stereo not drawn)	2	-4	nt	nt	nt
CCCn1c(C)nc2cc(Cl)c(N3CCN(c4nc(-c5ccc(C)cc5)cs4)CC3)cc21	0	3	-2	-10	40*
Cc1cc(C)c(OCCCCNCc2ccccc2)c(Cl)c1	-1	-14	-2	-20	49*
CCOc1ccc(NC(=O)Cc2ccc(NC(=O)N3CCCCc4ccccc43)cc2)cc1	-1	16	nt	nt	nt
CCOC(=O)c1c(S(=O)(=O)N2CCCC(C(=O)N3CCN(c4cccc(C)c4C)CC3)C2)c(C)n(C)c1C (stereo not drawn)	1	8	nt	nt	nt
OCCN1CCN(c2ncnc3nc[nH]c23)CC1	1	-9	-2	-3	34*
c1ccc(-c2noc(CN3CCN(c4ccccc4)CC3)n2)cc1	nt	nt	3	-3	nt
CCOc1ccc(CN2CCC(Cc3ccccc3)CC2)cc1	-1	-19	1	-90	30*
O=S(=O)(Cc1ccccc1)N1CCN(C2Cc3ccccc3C2)CC1	1	-7	-1	-13	30*
NC(N)=N/N=C/c1ccc(OS(=O)(=O)c2ccccc2)cc1	1	-8	7	-12	30*
OCCN1CCN(c2nc(NCc3ccco3)c3ccccc3n2)CC1	0	-25	-2	-16	28
CC1=C(C(=O)Nc2ccccc2)C(c2ccc[nH]2)n2ncnc2N1 (stereo not drawn)	0	12	nt	nt	nt
C=CCNCCCCOc1c(Cl)cc(C)cc1Br	0	-7	-2	-5	-10
N/C(Cc1ccc(Cl)cc1Cl)=N\OC(=O)c1ccccc1	0	-14	63*	22	-43
COc1ccc(C(=O)NCC(c2ccc3c(c2)OCO3)N2CCN(C)CC2)cc1OC (stereo not drawn)	-2	-6	nt	nt	nt
CCOC(=O)C(=O)Nc1ccc(S(=O)(=O)Nc2nccc(C)n2)cc1	nt	nt	-4	-5	nt
Cc1cc(C)cc(C(=O)N(Cc2nc(-c3ccc(Cl)cc3)no2)C(C)C)c1	1	0	nt	nt	nt
CCSc1nnc(NC(=O)c2cc(C)on2)s1	2	nt	-3	-7	56*
Cn1c(CC(=O)NNC(=O)c2ccc(F)cc2Cl)nc2ccccc21	0	7	-2	-2	3
